Outcome data for 3 molecules are collected here from PubChem BioAssay AID588477 (NMMLSC, 2011).

Activity calls are given as the source filed them.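 How the source made its calls: active means valid curve fit with half-effect dose at most 10 µM and total binding change across doses of 30 points or more; inactive means the rest.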

The test can be described thus: inhibitors of Bodipy-GTP binding across eight GTPases, SAR follow-up, selectivity assay for Cdc42 probe extension project, biochemical, round 1 SAR, Mg buffer, multiplex flow cytometry (AID 588477). The conditions noted are these: GST-GTPase beads, Ras constitutively active; series mostly up to 100 µM. (Flow cytometry measures light scatter and fluorescence of single cells or particles in a stream.)
As for `O=C(C#Cc1ccccc1)c1cccc([N+](=O)[O-])c1`, the molecule was classed as inactive.

As to `COc1ccc(C2CC(c3ccccc3)=NN2c2ccc(S(N)(=O)=O)cc2)cc1` (stereo not drawn), the result was inactive.

Consider `NS(=O)(=O)c1ccc(N2N=C(c3ccccc3)CC2c2ccccc2)cc1` (stereo not drawn), for which the molecule was called inactive.
